This note sets out measurements from PubChem BioAssay.

For test [1], the system named is Plasmodium falciparum Sir2 (PF13_0152, Sir2A). The test is described as follows: Plasmodium falciparum Sir2A binding compounds – biochemical, small-molecule microarray, 635 nm fluorescence, primary screen (AID 1098).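 Further: score merges spot fluorescence intensity with its signal-to-noise ratio.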 The settings on record: fluorescence 635 nm, higher = more signal.
Test [2] is described as follows: probe aDKK1 binding to arrayed compounds – biochemical, biotinylated probe, 635/667 nm fluorescence, primary screen (AID 1099).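 Further: score merges 667nm spot fluorescence with signal to noise across triplicate slides.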 The settings on record: small-molecule microarray, higher = more signal.
A short description of test [3]: probe aCHRDL2 binding to arrayed compounds – biochemical, biotinylated probe, 635/667 nm fluorescence, primary screen (AID 1100). The settings on record: small-molecule microarray, higher = more signal.
A short description of test [4]: change in splice reporter luminescence, either direction, cell-based, HEK293, spliceosome inhibition project, primary screen (AID 1101).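 Further: HEK293 cells carrying a splicing-competent luciferase reporter gene; test concentration not given here.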 The settings on record: HEK293 splicing luciferase reporter, 24 h, higher = more signal, called active from +8 up or from −8 down.
Test [5] has as its target Fibroblast growth factor 10 (Homo sapiens) (UniProt O15520). In words: compounds binding fibroblast growth factor 10 – biochemical, small-molecule microarray, 635 nm fluorescence, primary screen (AID 1102). Conditions: FGF10 binding, fluorescence 635 nm, higher = more signal.
The subject of test [6] is glycogen synthase kinase-3 (GSK3A per assay name; protocol says GSK3B). The test is described as follows: compounds binding glycogen synthase kinase-3 – biochemical, small-molecule microarray, 635 nm fluorescence, GSK3A, primary screen (AID 1103). Further: the record names both GSK3A and GSK3B. The settings on record: fluorescence 635 nm, higher = more signal.
The target of test [7] is Epidermal growth factor receptor (Homo sapiens) (UniProt P00533). In words: compounds binding epidermal growth factor receptor – biochemical, small-molecule microarray, 635 nm fluorescence, primary screen (AID 1104).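 Further: score merges 667 nm emission intensity with spot signal to noise over triplicate slides.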 Conditions: EGFR binding, higher = more signal.
Test [8] concerns the target Follistatin-related protein 3 (Homo sapiens) (UniProt O95633). The test is described as follows: compounds binding follistatin-related protein 3 – biochemical, small-molecule microarray, 635 nm fluorescence, primary screen (AID 1105).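 Further: score merges emission near 667 nm and signal to noise per printed spot across three slides.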 Conditions: FSTL3 binding, higher = more signal.
Test [9] addresses Dickkopf-related protein 1 (Homo sapiens) (UniProt O94907). The test is described as follows: small molecules binding DKK1 protein – biochemical, small-molecule microarray, 635 nm fluorescence scan, primary screen (AID 1106).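 Further: score merges emission near 667 nm with signal to noise over three replicate slides.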 Conditions: higher = more signal.
The test system of test [10] is Inhibin beta A chain (activin A). The test is described as follows: small molecules binding activin A – biochemical, small-molecule microarray, 635 nm fluorescence scan, primary screen (AID 1107).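 Further: mouse activin A protein probed at 4.33 µg/mL on printed slides; score merges bound-protein fluorescence near 667 nm with spot signal-to-noise.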 The settings on record: INHBA, higher = more signal.
Test [11] deals with Human papillomavirus type 1a protein E7 (residues 44-93). In words: small molecules binding HPV E7 44-93 – biochemical, small-molecule microarray, residues 44-93, 635 nm fluorescence, primary screen (AID 1108).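 Further: E7 fragment applied at 1 µg/mL in TBST for 1 h at 4 C; score combines spot fluorescence with its signal to noise ratio.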 The settings on record: fluorescence 635 nm, higher = more signal.
Test [12] is described as follows: hepatitis C replication reporter changes, two-sided – Huh7 cells, luciferase reporter, HCV replication inhibitor project, primary screen (AID 1109).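 Further: huh7 hepatoma cells harbouring a luciferase neomycin HCV replicon reporter; luciferase luminescence as measure of HCV replicon replication; test concentration not given here.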 The settings on record: Huh7 HCV replicon luciferase reporter, 48 h; higher = more signal.
Test [13] has as its target Left-right determination factor 2 (Homo sapiens) (UniProt O00292). In words: small molecules binding LEFTY2 protein – biochemical, small-molecule microarray, 635 nm fluorescence scan, primary screen (AID 1110). Conditions: higher = more signal.
Test [14] addresses Calmodulin-1 (Homo sapiens) (UniProt P0DP23). The test is described as follows: small molecules binding calmodulin-1 with EGTA – biochemical, small-molecule microarray, Cy5-labelled CALM1, profiling panel (AID 1111).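 Further: labelled calmodulin applied in Tris saline Tween buffer holding calcium plus EGTA and DTT.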 Conditions: Cy5-CALM1 binding fluorescence, higher = more signal.
Test [15] shares this target. In words: small molecules binding Ca-loaded calmodulin-1 – biochemical, small-molecule microarray, Cy5-labelled CALM1, plus calcium, artefact control for SMM control-protein annotation, profiling panel (AID 1112).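 Further: score merges spot fluorescence with signal to noise from triplicate slides.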 Conditions: Cy5-CALM1 binding fluorescence, higher = more signal.
Test [16] can be described thus: probe aWnt5a binding to arrayed compounds – biochemical, biotinylated probe, 635/667 nm fluorescence, primary screen (AID 1113).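 Further: score merges 667 nm fluorescence intensity with signal-to-noise per printed feature.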 Conditions: small-molecule microarray, higher = more signal.
A short description of test [17]: probe aShh binding to arrayed compounds – biochemical, biotinylated probe, 635/667 nm fluorescence, primary screen (AID 1114).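 Further: probe is biotin-labelled aShh protein from a stem cell growth factor screen; measures binding of labelled protein to compounds printed on the slide; score merges feature fluorescence at 667 nm with signal-to-noise.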 The settings on record: small-molecule microarray, higher = more signal.
Test [18] is described as follows: probe aNog binding to arrayed compounds – biochemical, biotinylated probe, 635/667 nm fluorescence, primary screen (AID 1115).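 Further: probe is biotinylated aNog protein used at 0.15 µg/mL for 1 h at 4 C; z-score combines 667 nm fluorescence of each spot with its signal to noise.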 Conditions: small-molecule microarray, higher = more signal.
In test [19] the target is Torsin-1A-interacting protein 1 (Homo sapiens) (UniProt Q5JTV8). The test is described as follows: compound microarray binding of lysate hLAP1 – cell lysate, small-molecule microarray, COS7 lysate, 635/667 nm fluorescence, primary screen (AID 1116). The settings on record: 635 nm fluorescence, higher = more signal.
The target in test [20] is Alpha-bungarotoxin (Bungarus multicinctus) (UniProt P60615). The test is described as follows: compounds binding labelled alpha-BTX control protein – biochemical, small-molecule microarray, Alexa647 label, 635/667 nm fluorescence, artefact control for SMM control protein annotation, profiling panel (AID 1117). Conditions: alpha-BTX-A647 binding fluorescence, higher = more signal.

Molecules are shown by their SMILES. Activity calls are given as the source filed them.

Sequence of Left-right determination factor 2 (Homo sapiens) (O00292 whole entry, looked up): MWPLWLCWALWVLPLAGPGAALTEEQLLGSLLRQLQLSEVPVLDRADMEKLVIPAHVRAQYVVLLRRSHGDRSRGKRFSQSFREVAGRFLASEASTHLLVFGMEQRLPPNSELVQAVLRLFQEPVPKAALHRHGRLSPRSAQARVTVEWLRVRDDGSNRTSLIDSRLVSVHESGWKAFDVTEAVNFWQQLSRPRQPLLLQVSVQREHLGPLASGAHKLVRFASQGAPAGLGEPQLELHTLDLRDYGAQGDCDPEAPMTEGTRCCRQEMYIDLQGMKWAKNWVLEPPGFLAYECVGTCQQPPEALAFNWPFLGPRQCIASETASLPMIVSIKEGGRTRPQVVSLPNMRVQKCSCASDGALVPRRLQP
Sequence of Dickkopf-related protein 1 (Homo sapiens) (O94907 whole entry, looked up): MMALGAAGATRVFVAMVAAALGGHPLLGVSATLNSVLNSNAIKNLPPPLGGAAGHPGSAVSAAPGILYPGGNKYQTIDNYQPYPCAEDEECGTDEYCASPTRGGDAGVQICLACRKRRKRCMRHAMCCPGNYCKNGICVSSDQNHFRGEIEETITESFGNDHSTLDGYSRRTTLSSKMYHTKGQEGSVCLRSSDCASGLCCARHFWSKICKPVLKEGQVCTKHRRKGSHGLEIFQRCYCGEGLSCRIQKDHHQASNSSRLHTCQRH
Sequence of Follistatin-related protein 3 (Homo sapiens) (O95633 whole entry, looked up): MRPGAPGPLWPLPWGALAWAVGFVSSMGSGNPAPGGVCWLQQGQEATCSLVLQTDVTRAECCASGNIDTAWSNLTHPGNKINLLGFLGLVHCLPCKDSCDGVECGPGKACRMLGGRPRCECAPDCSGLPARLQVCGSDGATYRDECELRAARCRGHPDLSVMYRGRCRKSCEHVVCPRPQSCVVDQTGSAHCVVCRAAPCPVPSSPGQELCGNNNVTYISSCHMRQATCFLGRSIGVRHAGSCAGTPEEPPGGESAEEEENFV
Sequence of Epidermal growth factor receptor (Homo sapiens) (P00533 whole entry, looked up): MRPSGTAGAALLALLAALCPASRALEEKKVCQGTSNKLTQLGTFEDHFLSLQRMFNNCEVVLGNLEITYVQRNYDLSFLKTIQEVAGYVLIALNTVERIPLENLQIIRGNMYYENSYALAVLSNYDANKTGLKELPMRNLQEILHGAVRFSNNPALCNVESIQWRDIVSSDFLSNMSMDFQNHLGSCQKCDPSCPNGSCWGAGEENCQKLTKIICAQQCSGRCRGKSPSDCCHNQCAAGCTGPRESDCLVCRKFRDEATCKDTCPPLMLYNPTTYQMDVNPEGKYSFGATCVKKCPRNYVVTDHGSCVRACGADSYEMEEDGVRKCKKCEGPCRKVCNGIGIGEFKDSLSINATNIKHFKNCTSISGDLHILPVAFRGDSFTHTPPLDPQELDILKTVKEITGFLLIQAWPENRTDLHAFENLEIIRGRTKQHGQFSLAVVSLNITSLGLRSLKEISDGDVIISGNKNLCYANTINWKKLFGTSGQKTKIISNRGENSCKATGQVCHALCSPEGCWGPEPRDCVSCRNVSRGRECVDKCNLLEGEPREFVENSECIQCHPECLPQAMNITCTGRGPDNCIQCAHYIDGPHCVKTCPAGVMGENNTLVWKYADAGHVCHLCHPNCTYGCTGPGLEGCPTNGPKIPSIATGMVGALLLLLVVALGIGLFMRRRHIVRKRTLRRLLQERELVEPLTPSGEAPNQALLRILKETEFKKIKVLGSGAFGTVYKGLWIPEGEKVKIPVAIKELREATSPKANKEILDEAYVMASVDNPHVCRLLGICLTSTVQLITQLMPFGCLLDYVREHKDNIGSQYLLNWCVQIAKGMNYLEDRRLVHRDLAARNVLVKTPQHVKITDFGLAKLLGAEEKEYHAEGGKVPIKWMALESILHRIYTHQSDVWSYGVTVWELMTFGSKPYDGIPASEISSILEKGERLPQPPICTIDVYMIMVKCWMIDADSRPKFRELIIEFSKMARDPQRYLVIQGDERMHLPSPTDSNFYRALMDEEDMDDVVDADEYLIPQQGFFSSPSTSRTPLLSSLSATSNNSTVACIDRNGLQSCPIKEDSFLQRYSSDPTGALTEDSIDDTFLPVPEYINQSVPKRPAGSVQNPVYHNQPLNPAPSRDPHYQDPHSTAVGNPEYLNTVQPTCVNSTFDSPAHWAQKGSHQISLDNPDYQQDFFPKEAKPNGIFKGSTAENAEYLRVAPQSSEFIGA
Sequence of Fibroblast growth factor 10 (Homo sapiens) (O15520 whole entry, looked up): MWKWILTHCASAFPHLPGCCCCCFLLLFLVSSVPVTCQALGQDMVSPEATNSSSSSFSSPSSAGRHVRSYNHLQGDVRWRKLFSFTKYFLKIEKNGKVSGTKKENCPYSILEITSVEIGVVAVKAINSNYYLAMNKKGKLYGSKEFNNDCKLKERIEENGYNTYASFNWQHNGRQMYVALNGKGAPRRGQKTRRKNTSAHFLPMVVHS
Sequence of Alpha-bungarotoxin (Bungarus multicinctus) (P60615 whole entry, looked up): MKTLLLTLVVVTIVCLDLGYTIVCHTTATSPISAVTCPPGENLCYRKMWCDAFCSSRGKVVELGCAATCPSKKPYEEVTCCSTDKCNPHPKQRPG
Sequence of Torsin-1A-interacting protein 1 (Homo sapiens) (Q5JTV8 whole entry, looked up): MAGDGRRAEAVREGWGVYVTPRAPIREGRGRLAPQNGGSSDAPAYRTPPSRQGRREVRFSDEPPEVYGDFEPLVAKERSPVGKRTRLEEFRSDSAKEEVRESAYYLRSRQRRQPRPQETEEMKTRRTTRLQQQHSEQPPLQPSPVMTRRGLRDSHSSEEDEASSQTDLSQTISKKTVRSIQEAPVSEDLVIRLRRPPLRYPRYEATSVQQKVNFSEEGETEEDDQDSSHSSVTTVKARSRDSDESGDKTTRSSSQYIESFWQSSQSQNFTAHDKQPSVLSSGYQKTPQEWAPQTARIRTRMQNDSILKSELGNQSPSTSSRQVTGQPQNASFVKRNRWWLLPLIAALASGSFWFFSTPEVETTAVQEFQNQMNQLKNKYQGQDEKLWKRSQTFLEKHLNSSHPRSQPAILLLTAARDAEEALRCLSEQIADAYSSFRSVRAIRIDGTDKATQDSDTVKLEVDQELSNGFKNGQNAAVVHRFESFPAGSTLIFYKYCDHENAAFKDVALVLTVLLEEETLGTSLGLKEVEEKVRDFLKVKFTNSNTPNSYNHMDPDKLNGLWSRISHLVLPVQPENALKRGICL

For `C=C[C@H](COC(C)=O)NS(=O)(=O)c1ccc(Br)cc1`, the composite z-score is 0.786 in test [1]; -0.247 in test [2]; -0.272 in [3]; -0.28 in test [5]; -0.384 in test [6]; 0.141 in test [7]. The composite z-score in test [8] was 0.128; in test [9] it was 0.516; in test [10], 0.294; in test [11], -0.292; in [13], 0.0605; in test [14], -0.173. For the same compound, the composite z-score in test [15] was -0.766; in [16] it was -0.0721; in [17] it was 0.0121; in [18], -0.219; in [19], 0.168; in test [20] it was 0.0669. Further, the z-score in [4] was 0.485 (inactive); in test [12] it was 0.55.

As to `CCOC(=O)C[C@H]1[C@H](OC(=O)c2ccc(-c3ccccc3)cc2)[C@@H](NC(=O)c2ccc3ccccc3n2)c2cc(OCCCO)ccc2N1C(=O)c1ccccc1`, the composite z-score in test [1] was 0.418; in [2] it was 0.048; in test [3], 0.475; in test [5], 0.785; in [6], 0.653; in [7], 0.143. The composite z-score in test [8] was 1.09; in test [9], 0.216; in [10], 0.407; in test [11], 1.33; in test [13], 0.479; in test [14] it was 0.992. The composite z-score is 0.389 in test [15]; -0.0606 in [16]; -0.0904 in test [17]; -0.302 in [18]; 0.574 in test [19]; 0.452 in [20]. In addition, the z-score was 0.0748 (inactive) in test [4] and -1.1 in test [12].

For the compound `COCCOC(=O)N1C(=O)[C@@]2(c3cc(C#CC4(O)CCCCCC4)ccc31)[C@H](c1ccccc1OCCO)N1[C@H](c3ccccc3)[C@H](c3ccccc3)OC(=O)[C@H]1[C@@H]2C(N)=O`, the composite z-score was found to be 0.651 in [1]; 0.255 in [2]; 0.0813 in [3]; 0.804 in test [5]; 1.28 in [6]; 0.442 in [7]. For the same compound, the composite z-score is 1.14 in [8]; 1.06 in test [9]; -0.132 in test [10]; -0.389 in test [11]; 0.844 in test [13]; 1.06 in test [14]. The composite z-score in test [15] was 0.0078; in test [16], -0.101; in [17], 0.337; in [18], 0.347; in test [19], 0.425; in [20], 1.72. For the same compound, the z-score in [4] was -0.349 (inactive); in test [12] it was -3.33.

As to `[N-]=[N+]=Nc1ccccc1C[C@@]1(C(=O)O)N=C(c2ccc(OCCCO)cc2)O[C@@H]1c1ccccc1`, the composite z-score in test [1] is 1.56; in test [2], 0.609; in test [3] it was 0.945; in [5] it was 0.0372; in [6], 0.0458; in test [7] it was -0.423. Moreover, the composite z-score in test [8] was 0.126; in [9], -0.829; in [10], 0.638; in [11], 1.3; in test [13], -0.862; in [14], 1.73. The composite z-score in test [15] was 0.294; in test [16], -0.0566; in test [17], 0.191; in test [18], 0.905; in test [19], 0.24; in test [20], 1.08. The z-score in test [4] was -0.282 (inactive); in test [12], 1.34.

In the case of `CC(C)N1C(=O)[C@@]2(c3ccc([N+](=O)[O-])cc3)CC(=O)N(C3CCCCC3)[C@@H]2c2ccc(CO)cc21`, the composite z-score in test [1] was 0.29; in [2], -0.227; in test [3] it was -0.173; in test [5] it was 0.269; in [6], 0.172; in test [7] it was -0.137. Also, the composite z-score is 0.656 in test [8]; 0.501 in test [9]; 0.859 in [10]; -0.242 in [11]; 0.11 in test [13]; -0.561 in test [14]. For the same compound, the composite z-score in [15] is -0.593; in test [16] it was -0.1; in test [17] it was -0.0553; in [18] it was -0.305; in [19], 0.214; in test [20], 0.329. The results for the z-score in [4] and in test [12] were 0.403 (inactive) and 0.711, respectively.
